Assay results as given in ChEMBL document CHEMBL5724796, “Tm Shift (DSF) assay results for EUbOPEN Chemogenomics Library” (2024).
Residues, ends and D or L forms follow the SMILES beside them. *: point of attachment. Boc = CC(C)(C)OC(=O)*

What was measured:
Details in all cases: Compound concentration 20.0 uM
[1] = biological target: Tyrosine-protein kinase ABL1 (Homo sapiens) (UniProt P00519)
[2] = biological target: Bromodomain-containing protein 4 (Homo sapiens) (UniProt O60885)
[3] = biological target: Cyclin-dependent kinase 2 (Homo sapiens) (UniProt P24941)
[4] = biological target: Casein kinase I isoform delta (Homo sapiens) (UniProt P48730)
[5] = biological target: Glycogen synthase kinase-3 beta (Homo sapiens) (UniProt P49841)
[6] = biological target: Mitogen-activated protein kinase 1 (Homo sapiens) (UniProt P28482)
[7] = biological target: T1, Aurora kinase A (Homo sapiens) (UniProt O14965)
T1 sequence (whole entry): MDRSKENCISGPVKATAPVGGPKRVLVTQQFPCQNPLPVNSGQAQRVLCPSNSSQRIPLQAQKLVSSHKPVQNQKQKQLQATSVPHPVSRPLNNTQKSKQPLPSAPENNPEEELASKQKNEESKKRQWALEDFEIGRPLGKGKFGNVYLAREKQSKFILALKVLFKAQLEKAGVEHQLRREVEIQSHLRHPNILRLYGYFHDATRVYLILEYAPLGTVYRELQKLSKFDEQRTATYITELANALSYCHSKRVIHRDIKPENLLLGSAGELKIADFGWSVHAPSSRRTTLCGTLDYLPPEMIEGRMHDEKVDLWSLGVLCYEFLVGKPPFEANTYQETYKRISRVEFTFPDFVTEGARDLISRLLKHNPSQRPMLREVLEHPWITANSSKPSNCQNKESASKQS

[8] = biological target: T2, Transcription intermediary factor 1-alpha (Homo sapiens) (UniProt O15164)
T2 sequence (whole entry): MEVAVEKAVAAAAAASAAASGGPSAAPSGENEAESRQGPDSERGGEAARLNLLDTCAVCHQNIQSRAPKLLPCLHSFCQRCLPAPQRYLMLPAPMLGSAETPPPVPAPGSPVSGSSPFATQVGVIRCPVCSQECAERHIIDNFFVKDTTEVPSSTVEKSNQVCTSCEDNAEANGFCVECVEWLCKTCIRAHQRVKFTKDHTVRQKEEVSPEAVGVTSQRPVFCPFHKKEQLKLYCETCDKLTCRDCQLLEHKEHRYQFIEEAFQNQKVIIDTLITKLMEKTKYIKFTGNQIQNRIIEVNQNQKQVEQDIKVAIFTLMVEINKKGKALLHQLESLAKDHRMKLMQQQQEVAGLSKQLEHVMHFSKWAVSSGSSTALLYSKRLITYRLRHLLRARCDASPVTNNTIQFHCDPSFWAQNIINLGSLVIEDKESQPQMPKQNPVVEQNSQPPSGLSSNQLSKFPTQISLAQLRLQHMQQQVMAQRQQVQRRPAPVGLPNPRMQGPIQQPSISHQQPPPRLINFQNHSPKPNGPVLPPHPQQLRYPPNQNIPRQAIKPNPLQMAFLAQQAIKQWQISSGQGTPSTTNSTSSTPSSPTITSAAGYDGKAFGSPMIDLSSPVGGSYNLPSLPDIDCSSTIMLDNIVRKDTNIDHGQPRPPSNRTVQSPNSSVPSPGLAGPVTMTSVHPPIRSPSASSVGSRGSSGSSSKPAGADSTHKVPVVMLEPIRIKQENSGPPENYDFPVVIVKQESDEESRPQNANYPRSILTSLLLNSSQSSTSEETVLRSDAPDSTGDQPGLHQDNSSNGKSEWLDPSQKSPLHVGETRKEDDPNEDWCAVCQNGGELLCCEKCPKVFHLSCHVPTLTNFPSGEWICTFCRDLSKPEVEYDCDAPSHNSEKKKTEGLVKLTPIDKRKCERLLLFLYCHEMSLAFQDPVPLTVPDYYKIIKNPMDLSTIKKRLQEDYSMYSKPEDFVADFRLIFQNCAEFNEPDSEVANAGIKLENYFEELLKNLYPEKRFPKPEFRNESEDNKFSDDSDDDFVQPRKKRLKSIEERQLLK

Sequence of Mitogen-activated protein kinase 1 (Homo sapiens) (P28482 whole entry): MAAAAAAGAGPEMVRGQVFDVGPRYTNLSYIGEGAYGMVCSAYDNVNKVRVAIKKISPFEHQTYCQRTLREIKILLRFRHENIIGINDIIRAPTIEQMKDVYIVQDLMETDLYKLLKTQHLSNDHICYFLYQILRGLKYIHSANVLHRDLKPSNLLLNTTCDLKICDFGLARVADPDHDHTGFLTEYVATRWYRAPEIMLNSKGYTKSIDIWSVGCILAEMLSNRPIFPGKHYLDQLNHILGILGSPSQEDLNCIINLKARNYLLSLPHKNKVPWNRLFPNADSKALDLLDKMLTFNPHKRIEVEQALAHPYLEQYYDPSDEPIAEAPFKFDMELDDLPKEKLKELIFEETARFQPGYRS
Sequence of Casein kinase I isoform delta (Homo sapiens) (P48730 whole entry, looked up, canonical isoform): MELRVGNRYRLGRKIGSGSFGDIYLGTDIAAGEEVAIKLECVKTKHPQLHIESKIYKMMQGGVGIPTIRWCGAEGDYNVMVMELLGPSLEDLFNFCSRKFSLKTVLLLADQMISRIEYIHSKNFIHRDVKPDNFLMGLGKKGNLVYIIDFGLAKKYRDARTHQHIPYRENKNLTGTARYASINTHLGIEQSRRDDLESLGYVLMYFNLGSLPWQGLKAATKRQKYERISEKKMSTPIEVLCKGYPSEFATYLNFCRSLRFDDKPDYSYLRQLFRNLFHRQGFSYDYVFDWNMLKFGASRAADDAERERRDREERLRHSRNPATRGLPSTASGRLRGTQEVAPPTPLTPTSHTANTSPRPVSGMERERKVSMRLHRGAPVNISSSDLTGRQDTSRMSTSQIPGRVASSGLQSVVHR
Sequence of Tyrosine-protein kinase ABL1 (Homo sapiens) (P00519 whole entry): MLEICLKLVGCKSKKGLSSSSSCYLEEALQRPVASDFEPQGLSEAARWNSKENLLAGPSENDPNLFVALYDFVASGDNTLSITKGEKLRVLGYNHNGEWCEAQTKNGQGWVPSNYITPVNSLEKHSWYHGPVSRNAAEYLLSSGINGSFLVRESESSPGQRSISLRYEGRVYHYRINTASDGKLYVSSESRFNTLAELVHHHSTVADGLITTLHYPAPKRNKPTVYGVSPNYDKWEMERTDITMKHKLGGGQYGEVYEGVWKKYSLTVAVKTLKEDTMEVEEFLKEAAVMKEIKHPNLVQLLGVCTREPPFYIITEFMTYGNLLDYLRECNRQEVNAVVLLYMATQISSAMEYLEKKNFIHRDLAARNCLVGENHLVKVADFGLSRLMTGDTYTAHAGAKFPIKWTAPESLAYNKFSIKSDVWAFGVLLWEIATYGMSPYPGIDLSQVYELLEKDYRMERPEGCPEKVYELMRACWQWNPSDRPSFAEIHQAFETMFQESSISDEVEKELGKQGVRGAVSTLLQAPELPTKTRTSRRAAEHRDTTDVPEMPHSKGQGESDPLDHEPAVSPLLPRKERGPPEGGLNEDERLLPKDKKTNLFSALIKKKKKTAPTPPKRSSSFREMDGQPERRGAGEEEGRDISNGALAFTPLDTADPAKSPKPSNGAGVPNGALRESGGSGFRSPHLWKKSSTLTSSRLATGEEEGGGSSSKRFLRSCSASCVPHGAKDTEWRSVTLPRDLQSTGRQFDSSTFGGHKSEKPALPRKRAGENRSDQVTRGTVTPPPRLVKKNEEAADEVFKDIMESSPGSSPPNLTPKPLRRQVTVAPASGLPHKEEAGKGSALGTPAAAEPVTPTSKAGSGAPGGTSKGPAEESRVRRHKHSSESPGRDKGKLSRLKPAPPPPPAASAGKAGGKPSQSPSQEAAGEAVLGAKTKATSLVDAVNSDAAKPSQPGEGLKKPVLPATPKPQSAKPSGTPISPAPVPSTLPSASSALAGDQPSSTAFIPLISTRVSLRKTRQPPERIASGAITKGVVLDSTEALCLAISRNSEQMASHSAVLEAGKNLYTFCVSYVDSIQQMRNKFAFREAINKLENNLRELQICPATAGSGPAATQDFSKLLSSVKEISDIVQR
Sequence of Glycogen synthase kinase-3 beta (Homo sapiens) (P49841 whole entry, looked up): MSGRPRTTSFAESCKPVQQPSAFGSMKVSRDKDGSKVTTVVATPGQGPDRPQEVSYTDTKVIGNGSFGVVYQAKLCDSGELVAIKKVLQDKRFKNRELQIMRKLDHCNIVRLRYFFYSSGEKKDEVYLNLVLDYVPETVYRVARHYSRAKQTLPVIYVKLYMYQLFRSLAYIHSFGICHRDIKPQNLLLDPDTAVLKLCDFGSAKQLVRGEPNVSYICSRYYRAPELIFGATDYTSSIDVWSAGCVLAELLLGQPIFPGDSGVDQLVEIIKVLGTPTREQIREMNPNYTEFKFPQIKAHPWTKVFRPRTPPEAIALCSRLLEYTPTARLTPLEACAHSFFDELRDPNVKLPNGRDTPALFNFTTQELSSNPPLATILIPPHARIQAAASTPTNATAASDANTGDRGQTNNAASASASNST

CC(C)(C)c1ccc(CN(C(=O)CN(Cc2c(F)c(F)c(F)c(F)c2F)S(=O)(=O)c2ccc(F)cc2)c2ccc(C(=O)NO)cc2)cc1
ΔTm [1]: 1.56 °C
ΔTm [2]: 8.81 °C
ΔTm [3]: 9.04 °C
ΔTm [4]: -5.74 °C
ΔTm [5]: 14.4 °C
ΔTm [6]: -2.29 °C
ΔTm [7]: 9.93 °C
ΔTm [8]: 0 °C

COc1ccc(-c2ccc3c(c2)COC3=O)n2nc(C3(C(=O)OCC(C)C)CC3)nc12
ΔTm [1]: 0.4 °C
ΔTm [2]: 2.58 °C
ΔTm [3]: 0.54 °C
ΔTm [4]: 0.04 °C
ΔTm [5]: -0.38 °C
ΔTm [6]: 1.36 °C
ΔTm [7]: -1.67 °C
ΔTm [8]: 0.5 °C

Cc1nccn1CC1CCc2c(c3ccccc3n2C)C1=O (stereo not given)
ΔTm [1]: 0.4 °C
ΔTm [2]: -1.31 °C
ΔTm [3]: -0.09 °C
ΔTm [4]: -0.21 °C
ΔTm [5]: -0.4 °C
ΔTm [6]: 0.1 °C
ΔTm [7]: -1.95 °C
ΔTm [8]: 0.35 °C

COc1cc2c(cc1-c1c(C)noc1C)[nH]c1nc(C)nc(Nc3cc(C4CC4)nn3C)c12
ΔTm [1]: 0.79 °C
ΔTm [2]: 14.9 °C
ΔTm [3]: -0.63 °C
ΔTm [4]: -0.39 °C
ΔTm [5]: 0.26 °C
ΔTm [6]: 0.59 °C
ΔTm [7]: -0.72 °C
ΔTm [8]: 0.66 °C

O=C(Nc1c[nH]nc1C(=O)NC1CCNCC1)c1cc(F)cc(F)c1
ΔTm [1]: 0.13 °C
ΔTm [2]: -1.86 °C
ΔTm [3]: 1.26 °C
ΔTm [4]: 1.02 °C
ΔTm [5]: 13.9 °C
ΔTm [6]: -0.13 °C
ΔTm [7]: -0.72 °C
ΔTm [8]: -0.9 °C

CCC(NC(=O)C(CC(C)C)NC(=O)OCc1ccccc1)C(=O)C(=O)NCCCN1CCOCC1 (stereo not given)
ΔTm [1]: 0.13 °C
ΔTm [2]: -2.44 °C
ΔTm [3]: -0.24 °C
ΔTm [4]: 0.08 °C
ΔTm [5]: -1.31 °C
ΔTm [6]: -0.33 °C
ΔTm [7]: -0.93 °C
ΔTm [8]: -1.35 °C

CC(C)(C)OC(=O)N1CCC[C@H]1C(=O)N1CCC[C@H]1C=O (Boc-Pro-Pro-aldehyde)
ΔTm [1]: 0.36 °C
ΔTm [2]: -1.7 °C
ΔTm [3]: 0.06 °C
ΔTm [4]: -0.53 °C
ΔTm [5]: -0.11 °C
ΔTm [6]: 0.63 °C
ΔTm [7]: -2.5 °C
ΔTm [8]: -0.63 °C

CC(C)c1ccc(-c2cc(=O)c3ccccc3o2)cc1
ΔTm [1]: 1.37 °C
ΔTm [2]: -0.23 °C
ΔTm [3]: -0.03 °C
ΔTm [4]: 0.58 °C
ΔTm [5]: 0 °C
ΔTm [6]: 0.37 °C
ΔTm [7]: -1.77 °C
ΔTm [8]: -0.62 °C

CC(=O)N1CCC(c2ccc(C(=O)NC(=N)N)cc2C(F)(F)F)CC1
ΔTm [1]: 0.12 °C
ΔTm [2]: 0.39 °C
ΔTm [3]: 0.7 °C
ΔTm [4]: -0.02 °C
ΔTm [5]: -0.96 °C
ΔTm [6]: 0.47 °C
ΔTm [7]: -0.69 °C
ΔTm [8]: 1.39 °C

CC(C)c1cc(C(=O)N2Cc3ccc(CN4CCN(C)CC4)cc3C2)c(O)cc1O
ΔTm [1]: 1.01 °C
ΔTm [2]: -1.29 °C
ΔTm [3]: 0.67 °C
ΔTm [4]: 0.22 °C
ΔTm [5]: -0.43 °C
ΔTm [6]: -0.06 °C
ΔTm [7]: -0.12 °C
ΔTm [8]: -0.61 °C

CNCc1ccc(-c2cc3cc(F)cc(C(N)=O)c3o2)cc1
ΔTm [1]: 0.6 °C
ΔTm [2]: -0.09 °C
ΔTm [3]: 1.2 °C
ΔTm [4]: 0.55 °C
ΔTm [5]: 0.51 °C
ΔTm [6]: 0.83 °C
ΔTm [7]: -1.29 °C
ΔTm [8]: 0.67 °C

NC(=O)C1CN(CCCCC(c2ccc(F)cc2)c2ccc(F)cc2)CCN1CC(=O)Nc1c(Cl)cc(N)cc1Cl (stereo not given)
ΔTm [1]: -3.72 °C
ΔTm [2]: -1.03 °C
ΔTm [3]: -3.44 °C
ΔTm [4]: -5.13 °C
ΔTm [5]: -5.78 °C
ΔTm [6]: -8.93 °C
ΔTm [7]: -8.05 °C
ΔTm [8]: 4.39 °C

CCC(=O)N1CCOc2c(cc(-c3cc(OC)cc(OC)c3)cc2C(=O)N[C@H]2CCCN(C)C2)C1
ΔTm [1]: 0.72 °C
ΔTm [2]: -0.15 °C
ΔTm [3]: 0.57 °C
ΔTm [4]: 0.5 °C
ΔTm [5]: -1.27 °C
ΔTm [6]: 0.1 °C
ΔTm [7]: 0.01 °C
ΔTm [8]: -2.74 °C

O=C(CN1CCN(C(=O)c2ccco2)CC1)Nc1cc(C(F)(F)F)ccc1Cl
ΔTm [1]: 0.19 °C
ΔTm [2]: 2.01 °C
ΔTm [3]: 0.06 °C
ΔTm [4]: -0.11 °C
ΔTm [5]: -0.95 °C
ΔTm [6]: 0.07 °C
ΔTm [7]: -1.45 °C
ΔTm [8]: 0.51 °C

CC1C(C#N)=C(N)OC2=C1C(=O)CC(c1cccc3ccccc13)C2 (stereo not given)
ΔTm [1]: 0.3 °C
ΔTm [2]: -2.09 °C
ΔTm [3]: -0.28 °C
ΔTm [4]: 3.72 °C
ΔTm [5]: 4.85 °C
ΔTm [6]: -2.01 °C
ΔTm [7]: -0.97 °C
ΔTm [8]: -1.61 °C

COc1ccc(CNc2nc(N3CCC[C@H]3CO)ncc2C(=O)NCc2ncccn2)cc1Cl
ΔTm [1]: 0.44 °C
ΔTm [2]: -1.19 °C
ΔTm [3]: -0.26 °C
ΔTm [4]: 0.12 °C
ΔTm [5]: 0.12 °C
ΔTm [6]: 0.04 °C
ΔTm [7]: -1.84 °C
ΔTm [8]: -0.51 °C

CC(C)N(CCCNC(=O)Nc1ccc(C(C)(C)C)cc1)C[C@H]1O[C@@H](n2ccc3c(N)ncnc32)[C@H](O)[C@@H]1O
ΔTm [1]: 0.45 °C
ΔTm [2]: -1.62 °C
ΔTm [3]: 0.52 °C
ΔTm [4]: 0.47 °C
ΔTm [5]: -0.31 °C
ΔTm [6]: 0.01 °C
ΔTm [7]: 0.01 °C
ΔTm [8]: -1.18 °C

CCc1c(-c2ccccc2)c(-c2ccccc2)nn1-c1ccccc1-c1cccc(OCC(=O)O)c1
ΔTm [1]: -0.2 °C
ΔTm [2]: -8.88 °C
ΔTm [3]: -1.12 °C
ΔTm [4]: -2.01 °C
ΔTm [5]: 0 °C
ΔTm [6]: -0.5 °C
ΔTm [7]: -3.9 °C
ΔTm [8]: -3.28 °C

C[C@@H]1CN(c2ncc(Cl)c(Nc3ccc4c(c3)n(CCC(C)(C)O)c(=O)n4C)n2)C[C@H](C)C1(F)F
ΔTm [1]: -0.67 °C
ΔTm [2]: 0.35 °C
ΔTm [3]: 1.82 °C
ΔTm [4]: -0.69 °C
ΔTm [5]: 4.11 °C
ΔTm [6]: -8.12 °C
ΔTm [7]: 4 °C
ΔTm [8]: 2.58 °C

CN1Cc2c(Cl)cc(Cl)cc2[C@H](c2cccc(S(=O)(=O)NCCOCCOCCNC(=O)NCCCCNC(=O)NCCOCCOCCNS(=O)(=O)c3cccc([C@@H]4CN(C)Cc5c(Cl)cc(Cl)cc54)c3)c2)C1
ΔTm [1]: -0.4 °C
ΔTm [2]: -2.19 °C
ΔTm [3]: -0.62 °C
ΔTm [4]: -0.55 °C
ΔTm [5]: -1.54 °C
ΔTm [6]: 0 °C
ΔTm [7]: -2.14 °C
ΔTm [8]: -0.19 °C
